Results published in ChEMBL document CHEMBL1961873, “Compounds: GSK PKIS; Assays: Nanosyn kinase panel” (2012).

Assays:
[1] = target: Tyrosine-protein kinase Fyn (Homo sapiens) (UniProt P06241); conditions: at 1 µM
[2] = target: Tyrosine-protein kinase HCK (Homo sapiens) (UniProt P08631); conditions: at 0.1 µM
[3] = target: Tyrosine-protein kinase HCK (Homo sapiens) (UniProt P08631); conditions: at 1 µM
[4] = target: Insulin-like growth factor 1 receptor (Homo sapiens) (UniProt P08069); conditions: at 0.1 µM
[5] = target: Insulin-like growth factor 1 receptor (Homo sapiens) (UniProt P08069); conditions: at 1 µM
[6] = target: Insulin receptor (Homo sapiens) (UniProt P06213); conditions: at 0.1 µM
[7] = target: Insulin receptor (Homo sapiens) (UniProt P06213); conditions: at 1 µM
[8] = target: Insulin receptor-related protein (Homo sapiens) (UniProt P14616); conditions: at 0.1 µM
[9] = target: Insulin receptor-related protein (Homo sapiens) (UniProt P14616); conditions: at 1 µM
[10] = target: T1, Tyrosine-protein kinase ITK/TSK (Homo sapiens) (UniProt Q08881); conditions: at 0.1 µM
T1 sequence (whole entry): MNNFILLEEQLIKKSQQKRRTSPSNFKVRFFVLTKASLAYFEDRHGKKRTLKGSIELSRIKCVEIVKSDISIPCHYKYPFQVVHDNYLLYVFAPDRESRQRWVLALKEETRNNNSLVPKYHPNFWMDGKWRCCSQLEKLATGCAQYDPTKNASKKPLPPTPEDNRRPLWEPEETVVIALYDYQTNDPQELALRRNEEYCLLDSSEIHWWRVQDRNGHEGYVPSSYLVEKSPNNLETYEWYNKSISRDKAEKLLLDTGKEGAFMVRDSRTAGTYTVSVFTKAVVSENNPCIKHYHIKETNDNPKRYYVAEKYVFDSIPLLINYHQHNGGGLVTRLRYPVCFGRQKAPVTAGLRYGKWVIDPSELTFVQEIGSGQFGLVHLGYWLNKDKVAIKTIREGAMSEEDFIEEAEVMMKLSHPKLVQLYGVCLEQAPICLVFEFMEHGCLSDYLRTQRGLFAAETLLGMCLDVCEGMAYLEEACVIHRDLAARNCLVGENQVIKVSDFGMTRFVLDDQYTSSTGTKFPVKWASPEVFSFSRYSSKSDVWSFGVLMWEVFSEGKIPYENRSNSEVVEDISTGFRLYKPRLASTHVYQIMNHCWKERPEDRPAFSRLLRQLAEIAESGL

[11] = target: T1, Tyrosine-protein kinase ITK/TSK (Homo sapiens); conditions: at 1 µM
[12] = target: Tyrosine-protein kinase JAK1 (Homo sapiens) (UniProt P23458); conditions: at 0.1 µM
[13] = target: Tyrosine-protein kinase JAK1 (Homo sapiens) (UniProt P23458); conditions: at 1 µM
[14] = target: Tyrosine-protein kinase JAK2 (Homo sapiens) (UniProt O60674); conditions: at 0.1 µM
[15] = target: Tyrosine-protein kinase JAK2 (Homo sapiens) (UniProt O60674); conditions: at 1 µM
[16] = target: T2, Tyrosine-protein kinase JAK3 (Homo sapiens) (UniProt P52333); conditions: at 0.1 µM
T2 sequence (whole entry): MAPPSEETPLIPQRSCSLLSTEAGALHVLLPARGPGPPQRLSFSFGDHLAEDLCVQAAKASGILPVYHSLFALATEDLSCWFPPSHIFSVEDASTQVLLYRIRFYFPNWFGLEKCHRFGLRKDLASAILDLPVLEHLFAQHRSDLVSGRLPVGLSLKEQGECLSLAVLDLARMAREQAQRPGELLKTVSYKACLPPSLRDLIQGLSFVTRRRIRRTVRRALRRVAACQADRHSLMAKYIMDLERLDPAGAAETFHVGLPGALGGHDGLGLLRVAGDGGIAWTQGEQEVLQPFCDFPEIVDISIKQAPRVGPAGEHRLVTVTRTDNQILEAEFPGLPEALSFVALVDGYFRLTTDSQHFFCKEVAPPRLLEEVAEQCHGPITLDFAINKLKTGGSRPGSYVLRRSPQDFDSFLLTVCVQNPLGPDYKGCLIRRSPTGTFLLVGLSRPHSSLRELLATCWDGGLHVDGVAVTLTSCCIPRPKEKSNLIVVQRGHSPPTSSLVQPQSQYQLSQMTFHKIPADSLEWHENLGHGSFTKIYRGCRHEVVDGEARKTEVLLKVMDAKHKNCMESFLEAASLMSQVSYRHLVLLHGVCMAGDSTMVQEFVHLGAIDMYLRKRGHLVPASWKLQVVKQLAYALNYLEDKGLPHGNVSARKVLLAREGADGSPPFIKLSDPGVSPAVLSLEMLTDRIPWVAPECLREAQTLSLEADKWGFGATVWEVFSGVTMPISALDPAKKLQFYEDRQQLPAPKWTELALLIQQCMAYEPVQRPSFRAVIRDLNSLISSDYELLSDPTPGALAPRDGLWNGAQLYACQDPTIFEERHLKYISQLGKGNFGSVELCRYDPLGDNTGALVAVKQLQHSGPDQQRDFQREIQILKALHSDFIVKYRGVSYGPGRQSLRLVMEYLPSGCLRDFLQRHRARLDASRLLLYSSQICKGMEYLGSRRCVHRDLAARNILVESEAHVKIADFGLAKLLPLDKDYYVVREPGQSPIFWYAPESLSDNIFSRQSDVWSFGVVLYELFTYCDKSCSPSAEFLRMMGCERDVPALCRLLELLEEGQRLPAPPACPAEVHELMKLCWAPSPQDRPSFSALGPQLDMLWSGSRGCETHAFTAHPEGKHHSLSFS

[17] = target: T2, Tyrosine-protein kinase JAK3 (Homo sapiens); conditions: at 1 µM
[18] = target: Vascular endothelial growth factor receptor 2 (Homo sapiens) (UniProt P35968); conditions: at 0.1 µM
[19] = target: Vascular endothelial growth factor receptor 2 (Homo sapiens) (UniProt P35968); conditions: at 1 µM
[20] = target: Mast/stem cell growth factor receptor Kit (Homo sapiens) (UniProt P10721); conditions: at 0.1 µM;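 further: values are mean inhibition of KIT, from the GSK PKIS dataset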
Sequence of Mast/stem cell growth factor receptor Kit (Homo sapiens) (P10721 whole entry): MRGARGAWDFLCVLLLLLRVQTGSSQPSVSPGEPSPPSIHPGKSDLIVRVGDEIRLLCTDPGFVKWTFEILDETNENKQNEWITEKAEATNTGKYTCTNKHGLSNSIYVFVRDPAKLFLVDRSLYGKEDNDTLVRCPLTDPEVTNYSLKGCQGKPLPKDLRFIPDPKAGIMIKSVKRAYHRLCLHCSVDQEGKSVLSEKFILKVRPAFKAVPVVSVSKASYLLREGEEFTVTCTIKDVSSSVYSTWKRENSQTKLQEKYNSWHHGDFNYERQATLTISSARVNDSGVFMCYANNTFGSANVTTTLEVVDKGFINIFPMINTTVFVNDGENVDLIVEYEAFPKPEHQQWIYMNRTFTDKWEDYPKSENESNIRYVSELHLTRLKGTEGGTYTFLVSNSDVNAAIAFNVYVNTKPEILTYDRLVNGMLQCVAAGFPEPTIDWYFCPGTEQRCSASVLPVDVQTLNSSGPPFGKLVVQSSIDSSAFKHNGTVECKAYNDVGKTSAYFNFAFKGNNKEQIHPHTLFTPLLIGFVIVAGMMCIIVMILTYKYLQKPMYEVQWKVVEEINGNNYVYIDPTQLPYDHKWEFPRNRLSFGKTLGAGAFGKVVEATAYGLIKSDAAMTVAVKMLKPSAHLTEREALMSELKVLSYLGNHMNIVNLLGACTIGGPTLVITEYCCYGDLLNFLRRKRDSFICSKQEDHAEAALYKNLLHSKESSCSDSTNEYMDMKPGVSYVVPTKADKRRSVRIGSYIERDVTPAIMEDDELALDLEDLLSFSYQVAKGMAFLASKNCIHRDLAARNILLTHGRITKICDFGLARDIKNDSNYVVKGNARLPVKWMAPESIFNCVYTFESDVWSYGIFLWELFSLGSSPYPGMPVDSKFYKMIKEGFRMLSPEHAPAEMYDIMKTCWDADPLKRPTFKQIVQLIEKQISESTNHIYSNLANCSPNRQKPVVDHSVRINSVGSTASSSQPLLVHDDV

Sequence of Tyrosine-protein kinase JAK2 (Homo sapiens) (O60674 whole entry): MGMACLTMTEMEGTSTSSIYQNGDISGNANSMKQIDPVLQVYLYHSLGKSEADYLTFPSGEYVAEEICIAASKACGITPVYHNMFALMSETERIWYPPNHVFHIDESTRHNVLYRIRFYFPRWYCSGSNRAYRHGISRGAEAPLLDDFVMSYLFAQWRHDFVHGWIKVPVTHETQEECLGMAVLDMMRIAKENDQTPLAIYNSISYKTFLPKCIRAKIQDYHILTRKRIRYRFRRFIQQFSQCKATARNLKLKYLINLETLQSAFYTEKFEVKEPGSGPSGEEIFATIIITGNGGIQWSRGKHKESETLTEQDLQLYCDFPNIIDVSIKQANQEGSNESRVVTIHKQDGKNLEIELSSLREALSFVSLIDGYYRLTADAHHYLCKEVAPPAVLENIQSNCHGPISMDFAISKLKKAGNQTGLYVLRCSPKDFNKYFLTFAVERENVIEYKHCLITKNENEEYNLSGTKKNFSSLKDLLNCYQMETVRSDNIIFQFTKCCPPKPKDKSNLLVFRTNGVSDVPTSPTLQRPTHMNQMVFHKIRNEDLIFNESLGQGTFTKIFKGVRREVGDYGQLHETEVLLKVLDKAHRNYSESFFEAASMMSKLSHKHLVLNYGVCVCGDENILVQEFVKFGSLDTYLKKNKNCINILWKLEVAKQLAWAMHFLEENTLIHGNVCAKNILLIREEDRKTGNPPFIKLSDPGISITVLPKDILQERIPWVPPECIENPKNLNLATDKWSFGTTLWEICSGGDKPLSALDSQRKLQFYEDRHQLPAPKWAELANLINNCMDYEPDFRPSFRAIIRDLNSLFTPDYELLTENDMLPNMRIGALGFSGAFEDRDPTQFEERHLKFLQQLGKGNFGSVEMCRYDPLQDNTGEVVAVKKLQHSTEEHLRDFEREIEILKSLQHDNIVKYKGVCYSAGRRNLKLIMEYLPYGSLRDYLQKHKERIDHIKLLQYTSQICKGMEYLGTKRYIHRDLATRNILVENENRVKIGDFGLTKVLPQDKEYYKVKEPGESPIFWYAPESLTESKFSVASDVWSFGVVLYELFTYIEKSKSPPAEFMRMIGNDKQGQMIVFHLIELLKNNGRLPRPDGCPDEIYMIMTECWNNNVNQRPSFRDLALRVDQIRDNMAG
Sequence of Insulin receptor (Homo sapiens) (P06213 28-758 limits assumed): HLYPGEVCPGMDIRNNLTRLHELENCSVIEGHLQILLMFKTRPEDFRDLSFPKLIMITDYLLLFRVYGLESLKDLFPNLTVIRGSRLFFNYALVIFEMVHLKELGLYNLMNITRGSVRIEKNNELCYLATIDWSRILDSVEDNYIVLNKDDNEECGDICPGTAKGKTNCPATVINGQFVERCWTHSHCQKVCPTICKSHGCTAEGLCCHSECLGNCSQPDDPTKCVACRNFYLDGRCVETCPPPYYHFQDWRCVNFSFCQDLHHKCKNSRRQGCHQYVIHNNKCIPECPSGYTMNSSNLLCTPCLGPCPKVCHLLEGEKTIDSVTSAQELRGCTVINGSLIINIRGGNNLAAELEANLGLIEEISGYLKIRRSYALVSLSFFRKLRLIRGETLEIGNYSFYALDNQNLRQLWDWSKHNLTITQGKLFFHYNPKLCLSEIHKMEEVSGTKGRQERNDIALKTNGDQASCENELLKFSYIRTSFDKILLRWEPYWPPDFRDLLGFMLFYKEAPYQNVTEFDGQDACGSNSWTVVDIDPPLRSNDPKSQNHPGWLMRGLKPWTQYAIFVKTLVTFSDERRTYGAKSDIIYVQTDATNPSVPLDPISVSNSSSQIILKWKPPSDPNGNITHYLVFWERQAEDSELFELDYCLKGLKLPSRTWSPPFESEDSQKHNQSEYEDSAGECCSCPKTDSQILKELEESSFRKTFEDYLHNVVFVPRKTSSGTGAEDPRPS
Sequence of Insulin receptor (Homo sapiens) (P06213 763-1382 limits assumed): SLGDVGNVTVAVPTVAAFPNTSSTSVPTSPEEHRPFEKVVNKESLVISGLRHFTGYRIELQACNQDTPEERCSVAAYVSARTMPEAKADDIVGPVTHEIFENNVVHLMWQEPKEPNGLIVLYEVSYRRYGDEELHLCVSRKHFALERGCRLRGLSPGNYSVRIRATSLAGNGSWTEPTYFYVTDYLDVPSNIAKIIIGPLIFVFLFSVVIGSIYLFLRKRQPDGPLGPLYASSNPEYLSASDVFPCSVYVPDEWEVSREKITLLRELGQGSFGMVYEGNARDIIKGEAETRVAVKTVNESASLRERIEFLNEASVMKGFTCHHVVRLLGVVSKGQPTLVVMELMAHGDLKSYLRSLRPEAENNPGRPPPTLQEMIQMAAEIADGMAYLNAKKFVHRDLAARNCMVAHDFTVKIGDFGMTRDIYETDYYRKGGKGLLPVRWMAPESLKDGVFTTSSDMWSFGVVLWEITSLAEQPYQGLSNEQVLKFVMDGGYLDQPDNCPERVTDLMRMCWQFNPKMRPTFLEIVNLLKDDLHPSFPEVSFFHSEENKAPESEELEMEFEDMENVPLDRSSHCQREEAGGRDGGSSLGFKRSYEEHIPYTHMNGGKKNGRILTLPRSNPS
Sequence of Insulin-like growth factor 1 receptor (Homo sapiens) (P08069 31-736 limits assumed): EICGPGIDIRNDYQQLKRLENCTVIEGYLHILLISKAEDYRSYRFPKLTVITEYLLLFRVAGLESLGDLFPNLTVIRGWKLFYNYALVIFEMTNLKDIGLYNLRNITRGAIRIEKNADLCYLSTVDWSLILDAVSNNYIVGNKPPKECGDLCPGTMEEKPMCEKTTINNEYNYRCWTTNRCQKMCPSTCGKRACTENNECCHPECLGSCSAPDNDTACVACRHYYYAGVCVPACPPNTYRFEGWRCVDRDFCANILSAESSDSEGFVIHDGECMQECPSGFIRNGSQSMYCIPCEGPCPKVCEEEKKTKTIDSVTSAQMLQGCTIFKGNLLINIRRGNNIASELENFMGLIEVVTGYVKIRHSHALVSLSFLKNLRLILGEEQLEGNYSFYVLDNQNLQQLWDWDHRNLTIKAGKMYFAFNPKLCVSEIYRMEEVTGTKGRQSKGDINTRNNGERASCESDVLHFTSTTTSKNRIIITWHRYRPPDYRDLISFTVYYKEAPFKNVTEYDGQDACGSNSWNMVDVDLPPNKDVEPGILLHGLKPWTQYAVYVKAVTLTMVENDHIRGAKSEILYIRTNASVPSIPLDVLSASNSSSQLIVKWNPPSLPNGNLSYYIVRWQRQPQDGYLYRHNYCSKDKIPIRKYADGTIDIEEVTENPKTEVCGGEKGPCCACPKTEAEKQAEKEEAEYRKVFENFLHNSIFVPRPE
Sequence of Insulin-like growth factor 1 receptor (Homo sapiens) (P08069 741-1367 limits assumed): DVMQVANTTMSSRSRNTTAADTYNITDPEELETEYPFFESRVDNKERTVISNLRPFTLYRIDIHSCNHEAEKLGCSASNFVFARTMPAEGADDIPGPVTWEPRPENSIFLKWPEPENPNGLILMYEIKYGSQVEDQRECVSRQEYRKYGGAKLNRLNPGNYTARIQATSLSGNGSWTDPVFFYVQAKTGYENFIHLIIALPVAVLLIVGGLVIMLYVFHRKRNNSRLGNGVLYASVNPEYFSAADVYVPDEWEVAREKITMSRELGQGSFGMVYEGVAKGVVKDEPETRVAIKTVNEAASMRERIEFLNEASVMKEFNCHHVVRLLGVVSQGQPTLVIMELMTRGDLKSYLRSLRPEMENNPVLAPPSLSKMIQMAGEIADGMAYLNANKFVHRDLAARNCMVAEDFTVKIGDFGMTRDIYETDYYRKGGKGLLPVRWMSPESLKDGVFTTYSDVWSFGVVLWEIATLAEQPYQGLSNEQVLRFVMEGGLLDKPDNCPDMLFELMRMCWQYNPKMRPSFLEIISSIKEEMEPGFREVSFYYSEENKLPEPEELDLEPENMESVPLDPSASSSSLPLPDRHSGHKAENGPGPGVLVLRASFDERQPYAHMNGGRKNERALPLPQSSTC

SMILES	inhibition [1]	inhibition [2]	inhibition [3]	inhibition [4]	inhibition [5]	inhibition [6]	inhibition [7]	inhibition [8]	inhibition [9]	inhibition [10]	inhibition [11]	inhibition [12]	inhibition [13]	inhibition [14]	inhibition [15]	inhibition [16]	inhibition [17]	inhibition [18]	inhibition [19]	inhibition [20]
COc1ccc(-c2ccncc2)cc1C(N)=O	3.66%	6.67%	9.92%	3.69%	4.13%	9.09%	6.94%	2.71%	2.24%	1.95%	2.32%	0.28%	3.27%	2.44%	3.4%	-2%	0.37%	2.67%	13%	3.75%
c1cnn2ncc(-c3ccnc(Nc4ccc5c(c4)OCCO5)n3)c2c1	8.63%	6.09%	16.8%	15%	56.6%	12.7%	58.5%	5.36%	15.2%	1.86%	5.82%	8.27%	19.7%	2.1%	20.6%	1.94%	46%	9.54%	37.4%	95%
Cc1cccc(-c2n[nH]cc2-c2ccc3ncccc3n2)n1	6.38%	0.57%	5.58%	1.27%	-0.01%	-0.03%	2.58%	-0.57%	-0.38%	0.38%	1.48%	-0.09%	3.85%	-0.23%	-0.14%	0.65%	3.06%	61.3%	83.2%	-0.25%
CCn1c(-c2nonc2N)nc2cnc(Oc3cccc(NC(=O)c4ccc(OCCN5CCOCC5)cc4)c3)cc21	5.35%	6.47%	4.67%	-0.59%	1.49%	5.62%	7.3%	1.29%	0.16%	0.81%	0.94%	4.42%	12.1%	5.74%	1.29%	0.31%	-0.45%	5.67%	7.83%	5.45%
CN1CCC(C(=O)Nc2n[nH]c3nnc(-c4ccccc4)cc23)CC1	3.89%	3.42%	7.61%	3.98%	4.17%	7.76%	4.86%	1.63%	2.13%	1.35%	2.38%	4.13%	17.6%	1.08%	1.05%	-1.09%	-0.3%	2.34%	10.6%	4.36%
Nc1nc(-c2ccccn2)c(-c2ccc3ncccc3n2)s1	-0.24%	2.25%	6.89%	3.05%	3.2%	2.46%	1.2%	2.58%	2.92%	1.05%	2.48%	0.52%	4.22%	-0.07%	2%	-1.07%	-0.57%	3.52%	8.02%	3.79%
COc1ccc(-c2nn3ncccc3c2-c2ccnc(Nc3ccc(Cl)c(C(F)(F)F)c3)n2)cc1	6.37%	1.57%	4.58%	0.1%	-0.08%	3.14%	2.37%	-1.6%	1.11%	0.94%	0.32%	1.77%	10.6%	-0.46%	-0.98%	-0.77%	-0.67%	1.69%	4.52%	1.4%
